From ChEMBL document CHEMBL1961873, “Compounds: GSK PKIS; Assays: Nanosyn kinase panel” (2012) come the findings set out here.

Test [1] addresses T1, Interleukin-1 receptor-associated kinase 4 (Homo sapiens) (UniProt Q9NWZ3).
T1 sequence (whole entry): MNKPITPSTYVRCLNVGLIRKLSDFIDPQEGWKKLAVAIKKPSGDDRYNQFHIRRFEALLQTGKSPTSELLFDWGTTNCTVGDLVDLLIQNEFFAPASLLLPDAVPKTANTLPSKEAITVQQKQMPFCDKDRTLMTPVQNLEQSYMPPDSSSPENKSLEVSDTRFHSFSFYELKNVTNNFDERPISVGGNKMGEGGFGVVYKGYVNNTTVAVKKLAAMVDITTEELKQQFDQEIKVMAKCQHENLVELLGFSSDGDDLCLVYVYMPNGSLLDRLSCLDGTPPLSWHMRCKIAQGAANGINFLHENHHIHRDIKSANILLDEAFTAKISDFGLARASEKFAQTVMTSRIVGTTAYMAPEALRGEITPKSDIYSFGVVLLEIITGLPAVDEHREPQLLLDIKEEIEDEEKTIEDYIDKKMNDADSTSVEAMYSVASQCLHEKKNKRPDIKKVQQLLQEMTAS
Conditions: at 0.1 µM.

For test [2], the target named is T1, Interleukin-1 receptor-associated kinase 4 (Homo sapiens). The conditions noted are these: at 1 µM.
For test [3], the target named is Leucine-rich repeat serine/threonine-protein kinase 2 (Homo sapiens) (UniProt Q5S007). The conditions noted are these: at 0.1 µM.
Leucine-rich repeat serine/threonine-protein kinase 2 (Homo sapiens), sequence (Q5S007 whole entry): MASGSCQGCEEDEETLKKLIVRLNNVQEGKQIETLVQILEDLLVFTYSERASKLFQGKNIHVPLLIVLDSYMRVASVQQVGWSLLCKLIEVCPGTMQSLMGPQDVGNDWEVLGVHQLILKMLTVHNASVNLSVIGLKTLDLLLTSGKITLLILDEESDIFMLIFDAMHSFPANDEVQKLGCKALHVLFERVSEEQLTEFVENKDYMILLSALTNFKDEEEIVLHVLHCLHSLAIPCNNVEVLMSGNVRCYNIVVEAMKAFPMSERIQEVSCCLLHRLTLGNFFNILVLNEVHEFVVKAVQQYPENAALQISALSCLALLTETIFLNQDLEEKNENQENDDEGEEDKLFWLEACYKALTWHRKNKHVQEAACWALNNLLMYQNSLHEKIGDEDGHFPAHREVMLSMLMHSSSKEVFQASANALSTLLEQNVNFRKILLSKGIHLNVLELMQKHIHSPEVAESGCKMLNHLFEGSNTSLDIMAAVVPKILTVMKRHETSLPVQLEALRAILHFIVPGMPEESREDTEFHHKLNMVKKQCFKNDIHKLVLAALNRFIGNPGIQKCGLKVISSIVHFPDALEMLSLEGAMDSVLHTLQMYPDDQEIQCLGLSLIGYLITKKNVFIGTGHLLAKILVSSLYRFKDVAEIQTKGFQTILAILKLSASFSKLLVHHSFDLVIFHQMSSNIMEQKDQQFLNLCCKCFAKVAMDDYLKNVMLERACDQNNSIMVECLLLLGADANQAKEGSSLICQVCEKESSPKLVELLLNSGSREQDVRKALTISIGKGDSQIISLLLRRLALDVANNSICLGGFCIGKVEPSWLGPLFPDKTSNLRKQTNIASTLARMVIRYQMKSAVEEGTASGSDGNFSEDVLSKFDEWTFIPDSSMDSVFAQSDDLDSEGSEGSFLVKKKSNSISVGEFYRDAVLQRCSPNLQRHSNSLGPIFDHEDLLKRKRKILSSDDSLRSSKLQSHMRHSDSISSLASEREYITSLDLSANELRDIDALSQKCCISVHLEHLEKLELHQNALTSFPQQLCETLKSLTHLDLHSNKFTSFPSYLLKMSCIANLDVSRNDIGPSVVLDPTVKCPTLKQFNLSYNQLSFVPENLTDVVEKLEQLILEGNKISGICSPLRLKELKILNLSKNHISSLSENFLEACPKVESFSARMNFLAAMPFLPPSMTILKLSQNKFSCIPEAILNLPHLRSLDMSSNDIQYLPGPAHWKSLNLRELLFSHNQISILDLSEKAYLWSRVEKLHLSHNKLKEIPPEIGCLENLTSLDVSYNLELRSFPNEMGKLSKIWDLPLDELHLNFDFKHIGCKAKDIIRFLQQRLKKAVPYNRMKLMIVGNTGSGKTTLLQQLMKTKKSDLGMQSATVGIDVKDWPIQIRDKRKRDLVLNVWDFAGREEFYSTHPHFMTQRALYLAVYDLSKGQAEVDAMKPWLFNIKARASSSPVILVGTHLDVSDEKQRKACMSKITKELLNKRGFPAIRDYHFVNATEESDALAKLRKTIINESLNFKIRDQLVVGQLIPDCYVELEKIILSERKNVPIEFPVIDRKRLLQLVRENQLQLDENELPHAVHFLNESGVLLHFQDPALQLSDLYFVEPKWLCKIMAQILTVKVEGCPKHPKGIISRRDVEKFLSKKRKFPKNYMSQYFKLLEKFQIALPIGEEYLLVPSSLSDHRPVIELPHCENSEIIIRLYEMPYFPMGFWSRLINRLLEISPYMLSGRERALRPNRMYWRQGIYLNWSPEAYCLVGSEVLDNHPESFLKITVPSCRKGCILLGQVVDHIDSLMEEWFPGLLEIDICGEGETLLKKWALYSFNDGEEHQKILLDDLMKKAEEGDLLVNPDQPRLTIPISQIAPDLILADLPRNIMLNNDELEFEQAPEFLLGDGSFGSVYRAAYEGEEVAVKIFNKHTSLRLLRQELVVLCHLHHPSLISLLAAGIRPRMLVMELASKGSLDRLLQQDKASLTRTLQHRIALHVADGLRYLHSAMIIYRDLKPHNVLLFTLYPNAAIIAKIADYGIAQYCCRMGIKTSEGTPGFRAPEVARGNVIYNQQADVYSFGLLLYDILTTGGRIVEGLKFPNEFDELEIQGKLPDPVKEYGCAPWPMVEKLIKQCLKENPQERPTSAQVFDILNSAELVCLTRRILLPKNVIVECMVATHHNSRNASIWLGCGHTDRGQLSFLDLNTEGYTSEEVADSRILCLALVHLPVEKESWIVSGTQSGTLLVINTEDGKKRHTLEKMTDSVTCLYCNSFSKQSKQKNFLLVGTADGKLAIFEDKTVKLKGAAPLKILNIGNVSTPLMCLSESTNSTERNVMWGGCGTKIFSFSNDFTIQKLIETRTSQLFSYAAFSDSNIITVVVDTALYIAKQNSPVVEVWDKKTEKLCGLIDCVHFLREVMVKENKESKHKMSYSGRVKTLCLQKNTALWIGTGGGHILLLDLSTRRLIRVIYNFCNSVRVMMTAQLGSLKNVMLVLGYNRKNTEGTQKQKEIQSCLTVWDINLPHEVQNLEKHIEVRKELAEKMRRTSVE
For test [4] the target is unchanged. Conditions: at 1 µM.
The test system of test [5] is Leucine-rich repeat serine/threonine-protein kinase 2 (Homo sapiens), Q5S007 [G2019S]. Conditions: at 0.1 µM.
Leucine-rich repeat serine/threonine-protein kinase 2 (Homo sapiens), Q5S007 [G2019S], sequence (Q5S007 whole entry G2019S): as the sequence (Q5S007 whole entry) above, with G2019S counted along it
Test [6] shares this test system. Conditions: at 1 µM.
In test [7] the target is RAF proto-oncogene serine/threonine-protein kinase (Homo sapiens) (UniProt P04049). The conditions noted are these: at 1 µM.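 Further: values are the mean percent inhibition of CRAF.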
RAF proto-oncogene serine/threonine-protein kinase (Homo sapiens), sequence (P04049 whole entry): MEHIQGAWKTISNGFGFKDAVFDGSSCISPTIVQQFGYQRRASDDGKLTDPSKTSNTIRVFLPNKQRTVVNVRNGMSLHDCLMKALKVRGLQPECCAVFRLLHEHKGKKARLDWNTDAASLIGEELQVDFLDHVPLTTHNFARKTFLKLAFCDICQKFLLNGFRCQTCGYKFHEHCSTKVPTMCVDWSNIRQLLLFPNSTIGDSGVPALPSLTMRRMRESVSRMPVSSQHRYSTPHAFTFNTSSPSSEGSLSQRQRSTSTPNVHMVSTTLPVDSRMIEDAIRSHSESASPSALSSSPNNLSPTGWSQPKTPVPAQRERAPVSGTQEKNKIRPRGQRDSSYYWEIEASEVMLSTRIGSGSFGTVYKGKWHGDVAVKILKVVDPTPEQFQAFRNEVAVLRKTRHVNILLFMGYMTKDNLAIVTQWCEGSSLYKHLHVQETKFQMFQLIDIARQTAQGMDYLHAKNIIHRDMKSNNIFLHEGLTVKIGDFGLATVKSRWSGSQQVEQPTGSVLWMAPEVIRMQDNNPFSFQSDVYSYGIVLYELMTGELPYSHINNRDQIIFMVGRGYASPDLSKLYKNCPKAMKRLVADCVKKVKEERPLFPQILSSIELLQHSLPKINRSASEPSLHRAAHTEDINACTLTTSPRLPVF

Take `c1cc(-c2cnn3nc(N4CCOCC4)ccc23)nc(NC2CC2)n1`: the inhibition in test [1] is -3.02%; in test [2], 4.62%; in test [3], 4.63%; in test [4] it was 16.4%; in test [5], 6.59%; in test [6], 37.2%.

Regarding `COc1ccc(CNC(=O)c2ccc(-c3cc(-c4nnc(C)o4)ccc3C)cc2)cc1`, the inhibition in test [7] is -4.44%; in test [1], 0.85%; in test [2], 1.98%; in test [3], 3.51%; in test [4], 10.8%; in test [5], 5.52%. Also, in test [6], the inhibition was determined as 9.35%.

In the case of `NS(=O)(=O)c1ccc(N/N=C2\C(=O)Nc3ccc4ncccc4c32)cc1`, the inhibition was determined as 2.94% in test [1]; 2.77% in test [2]; 19.4% in test [3]; 22.2% in test [4]; 40.4% in test [5]; 63.2% in test [6].

In the case of `FC(F)(F)c1cccc(-c2nn3ncccc3c2-c2ccnc(Nc3ccc4c(c3)OCCO4)n2)c1`, the inhibition in test [7] is -8.65%; in test [1] it was 6.37%; in test [2] it was 0.32%; in test [3], 3.16%; in test [4] it was 5.46%; in test [5] it was 2.53%. Besides, in test [6], the inhibition was found to be 7.93%.

Regarding `COc1cccc(-c2c[nH]c3c(N/N=C/c4ccncc4)ncnc23)c1`, the inhibition in test [1] was -2.59%; in test [2] it was 5.06%; in test [3], 4.34%; in test [4], 14%; in test [5], 5.22%; in test [6], 25.9%.

Turning to `CCNC(=O)O[C@H]1CN[C@H](C#Cc2cc3ncnc(Nc4ccc(OCc5cccc(F)c5)c(Cl)c4)c3s2)C1`, the inhibition was -5.34% in test [1]; 6.03% in test [2]; 3.12% in test [3]; 4.18% in test [4]; 2.44% in test [5]; 6.88% in test [6].

For `COC(=O)Nc1nc2ccc(Oc3ccc(NC(=O)Nc4cccc(Cl)c4)cc3)cc2[nH]1`, the inhibition in test [7] was 5.38%; in test [1], -0.12%; in test [2] it was 0.32%; in test [3], 6.71%; in test [4] it was 14.1%; in test [5], 5%. Besides, the inhibition in test [6] was 6.86%.

With `N#Cc1c(NC(=O)CN2CCOCC2)sc2c1CCCC2`, the inhibition in test [7] is -1.23%; in test [1], 1.87%; in test [2] it was 2.93%; in test [3], 2.88%; in test [4], 8.63%; in test [5], 3.95%. The inhibition in test [6] came to 8.85%.

`COC(=O)Nc1nc2ccc(S(=O)(=O)c3ccc(NC(=O)Nc4cc(C(F)(F)F)ccc4F)cc3)cc2[nH]1`: the inhibition is -2.68% in test [7]; 2.19% in test [1]; 1.11% in test [2]; 4.08% in test [3]; 3.21% in test [4]; 2.36% in test [5]. Further, the inhibition in test [6] was 6.79%.

As to `CCn1c(-c2nonc2N)nc2cnc(Oc3cccc(NC(=O)c4ccc(N(C)C)cc4)c3)cc21`, the inhibition in test [7] is -4.15%; in test [1], 0.85%; in test [2], 0.95%; in test [3] it was 2.37%; in test [4], 6.56%; in test [5], 5.49%. The inhibition in test [6] stood at 27.4%.

In the case of `Fc1cccc(COc2ccc(Nc3ncnc4sc(-c5ccco5)cc34)cc2Cl)c1`, the inhibition in test [7] was found to be 0.89%; in test [1] it was 0.84%; in test [2], 1.26%; in test [3], 3.64%; in test [4] it was 6.42%; in test [5], 5.67%. The inhibition in test [6] stood at 9.11%.

In the case of `COc1ccc(-c2cc(-c3c[nH]nc3-c3ccccn3)ccn2)cc1`, the inhibition in test [7] is 0.07%; in test [1], -2.78%; in test [2] it was 2.03%; in test [3], 2.47%; in test [4], 7.04%; in test [5], 4.82%. Moreover, the inhibition in test [6] turned out to be 7.48%.

For the compound `CC(C)COC(=O)c1ccc2c(c1)/C(=C/Nc1ccc(S(N)(=O)=O)cc1)C(=O)N2`, the inhibition was 0.2% in test [7]; 2.68% in test [1]; 0.81% in test [2]; 7.28% in test [3]; 22.7% in test [4]; 23.3% in test [5]. Moreover, in test [6], the inhibition was found to be 64.1%.

For `COc1ccc2c(-c3ccnc(Nc4cccc(OC(F)(F)F)c4)n3)cnn2n1`, the inhibition in test [1] is -3.64%; in test [2] it was 2.91%; in test [3], 5.25%; in test [4], 14.5%; in test [5], 8.08%; in test [6], 39.3%.

For the compound `CCn1c(-c2nonc2N)nc2ccccc21`, the inhibition is 2.78% in test [7]; -0.13% in test [1]; 1.55% in test [2]; 6.41% in test [3]; 8.23% in test [4]; 5% in test [5]. For the same compound, the inhibition in test [6] is 13.7%.

For the compound `Cc1ccc(O)cc1Nc1ccnc2cc(-c3ccccn3)ccc12`, the inhibition in test [1] was -3.41%; in test [2] it was 2.33%; in test [3], 5.01%; in test [4], 11.4%; in test [5], 7.5%; in test [6], 31.1%.

For `Cc1cccc2c1NC(=O)/C2=N\Nc1ccc(S(N)(=O)=O)cc1`, the inhibition in test [1] was -0.09%; in test [2], 1.25%; in test [3] it was 2.99%; in test [4], 7.1%; in test [5], 2.75%; in test [6] it was 10.2%.

For the compound `COc1ccc2[nH]c3c4[nH]c5ccc(OC)cc5c4c4c(c3c2c1)C(=O)NC4=O`, the inhibition is -1.59% in test [7]; -1.07% in test [1]; 4.52% in test [2]; 20.8% in test [3]; 24.3% in test [4]; 61% in test [5]. For the same compound, in test [6], the inhibition came to 63.2%.

With `CCn1cc(-c2ccnc3[nH]ccc23)c(-c2cccc(NC(=O)Nc3ccc(OCc4ccccc4)cc3)c2)n1`, the inhibition in test [7] was -2.76%; in test [1], -0.99%; in test [2], -0.44%; in test [3] it was 2.13%; in test [4] it was 3.32%; in test [5], 3.73%. Besides, the inhibition in test [6] stood at 4%.

Turning to `COc1cccc(-n2ncc3c(N/N=C/c4ccc(F)cc4)ncnc32)c1`, the inhibition was -3.94% in test [1]; 1.4% in test [2]; 1.96% in test [3]; 6.79% in test [4]; 5.09% in test [5]; 8.94% in test [6].

The inhibition is the drop in the measured response relative to a control, in per cent.
